# Source: PubChem BioAssay (National Center for Advancing Translational Sciences (NCATS))
# Many of the other results were omitted from the sample, so hits are more common in it than they were.
# Cycloheximide cs: counter-screen hit for Shiga toxin inhibitors, cycloheximide; cell reporter, cycloheximide protein synthesis inhibition counterscreen; max response, %; 12% of 300,000 active; in the data active means max response mostly above about 13%, no sharp cut-off; inactive means mostly below about 14%; further: read at 38.3 µM for the half of the compounds with a filed dose; 0% is about no effect
# Tb PYK inh: inhibitors of Trypanosoma brucei pyruvate kinase; Q57TT1; 0.12% of 410,000 active; Potency, µM (doses to about 76.8 µM), without a hit: top-dose activity, negative = inhibition, actives largely listed as inhibitors; TbPYK enzyme, Kinase-Glo Plus ATP luminescence, 45 min; AID 624173; further: potency means the concentration at half of the fitted maximal effect; on the % scale 0 is the no-effect control and ±100 the full control effect; nearly all actives have a fitted effect of over 50% in size
#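 Quantitative HTS: titrated library compounds versus trypanosomal pyruvate kinase in TEA buffer (pH 7.2) containing KCl, MgCl2, BSA and Tween-20. Reactions were initiated with ADP, 130 uM final. Kinase-Glo Plus luminescence was read after 45 min at RT.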
# LmPK inhibitor: LmPK (Leishmania mexicana) enzyme inhibition | Q27686 | purified LmPK, Kinase-Glo ATP luminescence, 1 h | Potency, µM (titrated, usually from 57.5 µM), for inactives: at the top dose activity change, negative = inhibition, usual class: inhibitors | 0.37% of 290,000 active; further: potency means the concentration at half of the fitted maximal effect; on the % scale 0 is the no-effect control and ±100 the full control effect
#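 qHTS format; LmPK 0.1 nM; substrates PEP 0.5 mM and ADP 0.1 mM. One-hour room-temperature incubation, then coupled luciferase luminescence; 0.5 nM enzyme wells mark activation.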
# Shiga inhibitor: inhibitors of Shiga toxin in Vero cells. Vero cells, Shiga toxin protein synthesis inhibition reporter. inhibition, % at 38.7 µM. 9.2% of 290,000 active. AID 2315; in the data active means inhibition mostly above about 28%, no sharp cut-off; inactive means mostly below about 43%; further: 0% is about no effect
# RE007 growth inh: less growth of the S. pombe RE007 Vpr strain | S. pombe RE007 Vpr strain, BacTiter-Glo ATP luminescence, 24 h | Potency, µM (titrated, usually from 92.2 µM), without a hit: top-dose activity change, negative = less growth, hits mostly inhibitors | 0.21% of 360,000 active; active means well fitted falling curve with a large enough effect; inconclusive means small, poorly fitted or top-dose-only effect; inactive means no such curve, though single readings can be large or run the other way; further: potency means the concentration at half of the fitted maximal effect; on the % scale 0 is the no-effect control and ±100 the full control effect; nearly all actives have a fitted effect of over 50% in size
#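 Fission yeast RE007 carrying one integrated HIV-1 vpr copy, seeded at OD 0.01 in PMG+AL medium with 23 nL pinned compound. Grown 24 h at 30 degrees; viability read by BacTiter-Glo luminescence after 5 min.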
# FBPA Giardia inh: inhibitors of Giardia lamblia fructose-1,6-bisphosphate aldolase; 0.71% of 290,000 active; Potency, µM (top dose mostly 59.6 µM), without a hit: at the highest dose activity, negative = inhibition, usual class: inhibitors; purified Giardia FBPA; A8B2U2; further: potency means the concentration at half of the fitted maximal effect; on the % scale 0 is the no-effect control and ±100 the full control effect; nearly all actives have a fitted effect of over 55% in size
# Target sequence (A8B2U2 whole entry, looked up): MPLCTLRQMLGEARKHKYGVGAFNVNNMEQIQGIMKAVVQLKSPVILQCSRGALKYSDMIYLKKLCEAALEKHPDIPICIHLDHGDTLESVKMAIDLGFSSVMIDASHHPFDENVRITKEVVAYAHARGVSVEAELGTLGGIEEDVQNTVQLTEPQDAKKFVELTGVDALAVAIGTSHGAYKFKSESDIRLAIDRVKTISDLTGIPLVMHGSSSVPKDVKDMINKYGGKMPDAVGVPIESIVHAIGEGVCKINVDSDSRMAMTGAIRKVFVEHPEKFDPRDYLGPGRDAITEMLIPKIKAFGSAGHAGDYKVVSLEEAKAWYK
#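 40 nM FBPA preincubated 10 min at RT with compound (up to 57.5 uM final), then substrate plus GAPDH/TPI/NAD/arsenate coupling and diaphorase/resazurin added. Fluorescence read after 20 min at RT, 525/598 nm.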
# Numbers without * were called inactive; u = inconclusive; x = no result given; + = active, no number; [ ] = remark or other dose. Unless noted, the call rests on the fitted dose curve; in most records, active means well fitted curve in the direction sought with a large enough effect; inconclusive means small, poorly fitted or top-dose-only effect, or another doubt; inactive means no such curve, though single readings can be large; an effect the other way counts as inactive or inconclusive.
SMILES,Cycloheximide cs,Tb PYK inh,LmPK inhibitor,Shiga inhibitor,RE007 growth inh,FBPA Giardia inh
COc1ccsc1C(=O)Nc1ccc(F)cc1F,30.0*,-3.4%,1.6%,30.9,-24.0%,2.8%
Cc1cc2[nH]c3ccccc3c2c(C)n1,35.7*,-6.9%,0.3%,37.4*,-1.5%,3.8%
CC(C)(C)c1nnc(N/N=C/c2ccccc2)n(N)c1=O,11.0*,-5.7%,1.9%,37.8,x,-0.3%
COc1ccc(-c2noc(-c3ccc(NC4CCCC4)c([N+](=O)[O-])c3)n2)cc1OC,x,0.2%,x,x,x,x
Cn1nnnc1SC1CC(=O)N(c2ccccc2)C1=O (configuration not stated),-2.9,-10.8%,1.9%,-19.5,31.6µM*,-1.0%
Cc1ccccc1NC(=O)N1CCCC(c2nc(-c3ccc(C(C)C)cc3)no2)C1 (configuration not stated),26.0*,2.2%,6.3%,-1.0,7.1%,2.5%
COc1ccc(/C=C/C(=O)Oc2cccc(/C=N/NC(=O)COc3c(C)cccc3C)c2)cc1,53.4*,1.6%,-0.4%,104.6*,19.3%,4.2%
O=C(Nc1cccc(C(F)(F)F)c1)Nc1ccon1,-3.2,-0.8%,-6.1%,13.9,-10.6%,-1.1%
COc1cccc(CNC(=O)c2c(C)nn(-c3ccc(F)cc3)c2-n2cccc2)c1,x,3.5%,x,x,x,x
CN(C(=O)c1ccco1)c1nc(-c2ccc(F)cc2)cs1,44.5*,-1.0%,0.3%,57.8*,-1.3%,8.2%
O=C(NC1CC1)c1ccc(-n2cccc2)cc1,62.2*,-5.6%,-6.6%,38.8,-10.7%,1.0%
COc1cc(C(CC(=O)NCc2ccccc2)N2Cc3ccccc3C2=O)cc(OC)c1OC (configuration not stated),x,2.4%,x,x,x,x
COC(=O)c1cc(NC(=O)Cn2ncc3c2-c2ccccc2OC3)cc(C(=O)OC)c1,x,-6.0%,x,x,x,x
O=C(c1cc(COc2cccc3cnccc23)on1)N1CCC(c2ccccc2Cl)C1 (configuration not stated),-3.2,0.0%,3.3%,19.7,-2.0%,x
CCOC(=O)Cc1ccc(NC(=O)c2ccc(C(C)(C)C)cc2)cc1,26.3,-9.1%,2.1%,35.1,-8.2%,-14.4%
O=C(CN1C(=O)COc2ccccc2C1=O)c1ccc2c(c1)OCCO2,27.6*,12.3%,-4.0%,29.1,-0.8%,x
Cc1ccc(S(=O)(=O)N2CCOCC2)cc1C(=O)OCC(=O)N1c2ccccc2NC(=O)C1(C)C,6.7,x,4.1%,-17.0,x,-3.6%
Cc1cccc([C@@H]2CN(C)CCc3c2cc(O)c(O)c3Cl)c1,x,x,x,x,x,-28.5%
CCNC(=O)COc1ccc2ccccc2c1,71.0*,0.3%,0.2%,58.5*,-4.6%,-2.4%
O=C(Nc1ccccc1F)c1ccc2ncsc2c1,60.7*,-23.0%,-9.5%,148.6*,4.1%,7.9%
CCC/C=N/Nc1nc2ccccc2s1,34.6*,2.6%,-11.7%,107.7*,-13.0%,-4.9%
O=C(Cn1nnc(-c2cccs2)n1)NCc1ccco1,12.2*,-12.5%,0.7%,51.5*,-3.8%,-0.4%
O=C(N/N=C/c1ccc(Br)o1)c1cccnc1,7.2,-2.8%,-1.3%,0.1,-11.0%,3.2%
Cc1ccc(NC(=O)COCC(=O)Nc2ccc(C)cc2)cc1,-1.9,2.3%,-4.3%,-2.5,11.8%,-3.4%
CC(/C=C/c1ccc(N(C)C)cc1)=N\N=C(/N)SC1CC(=O)N(c2ccc(C(=O)O)cc2)C1=O (configuration not stated),45.1*,-2.8%,5.9%,69.9*,0.4%,-2.9%
SMILES,Cycloheximide cs,Tb PYK inh,LmPK inhibitor,Shiga inhibitor,RE007 growth inh,FBPA Giardia inh
O=C(CSc1ncnc2c1oc1ccccc12)Nc1cccc(Cl)c1,9.2*,4.7%,1.6%,49.2,-3.6%,0.5%
CC(C)=CC(=O)Nc1ccc(Cl)cc1,54.5*,-10.6%,-19.4%,54.6*,-15.8%,-12.4%
O=C(Cc1cccc(F)c1)N1CCOCC1,x,-0.6%,x,x,-7.7%,x
CSc1ccccc1NC(=O)c1cc(C(C)C)on1,50.3*,-12.8%,-16.0%,116.8*,-28.3%,-0.8%
Cc1nc2ccc(NC(=O)c3ccc([N+](=O)[O-])cc3)cc2s1,14.1,-16.3%,-2.0%,9.9,-9.1%,3.5%
CCc1ccc(S(=O)(=O)c2nnn3c2nc(NCCc2ccccc2)c2sccc23)cc1,x,-7.7%,x,x,x,x
O=C(O)c1ccccc1SC1CC(=O)N(c2cccc3ccccc23)C1=O (configuration not stated),-2.8,-26.2%,7.0%,20.2,7.94µM*,2.9%
O=C(Nc1ccccn1)c1ccc(COc2ccccc2Cl)o1,30.1*,-1.9%,0.5%,88.5*,-9.5%,10.3%
C=CCNC(=O)c1ccc(-c2ccc([N+](=O)[O-])cc2)o1,19.3*,-13.2%,3.2%,+,-2.5%,-0.6%
CCOc1ccc(Cl)cc1CSc1n[nH]c(C)n1,-1.0,3.6%,1.3%,1.0,-9.8%,-0.6%
CC(=O)CSc1ncnc2c1oc1ccccc12,12.0*,4.9%,-5.6%,23.4,-22.8%,0.2%
Cc1nc(CNC(=O)CC2C(=O)NCCN2Cc2cccc(Oc3ccccc3)c2)cs1 (configuration not stated),-3.0,-3.1%,1.6%,1.8,3.0%,-17.9%
O=C(NCc1ccc2c(c1)OCO2)c1ccc(COc2cc(Cl)ccc2Cl)o1,-1.3,-10.5%,0.9%,-9.2,1.3%,4.2%
COc1ccc2nc(NC(=O)C3=NN(c4ccccc4)C(=O)CC3)sc2c1,18.4*,-20.0%,-1.4%,26.5,-10.0%,-14.3%
CC(=O)Nc1cc(-c2ccncc2)cn2c(-c3ccccc3)cnc12,x,0.5%,x,x,0.7%,x
Fc1cccc(Cl)c1CSc1nnc2ccccn12,42.3*,1.2%,0.3%,91.0*,11.2%,7.4%
CC(C)c1ccc(NC(=O)Cn2cc(S(=O)(=O)Cc3ccccc3Cl)c3ccccc32)cc1,x,1.8%[15.4 µM],x,x,x,x
CC(=O)Nc1ccc(NC(=O)C2(c3cccs3)CCOCC2)cc1,x,-0.9%[15.4 µM],x,x,x,x
N#CC1=C(N)C(C#N)(C#N)C(c2cccnc2)C2CCCC=C12 (configuration not stated),-8.1,x,-2.7%,-4.3,x,4.46µM*
COc1ccc(CCNC(=O)c2ccc(F)c(S(=O)(=O)N3CCCCC3)c2)cc1,x,4.5%,x,x,-11.4%,x
COc1ccc(CC(=O)Nc2sc3c(c2C(=O)Nc2ccc(C)cc2)CCCCC3)cc1,x,-22.9%,x,x,x,x
O=C(O)c1ccc(-c2ccccc2C(F)(F)F)o1,-2.4,0.1%,-7.0%,-7.1,14.0%,8.0%
CCCN1CCC(Oc2cccc(C(=O)NCCc3ccccc3)c2)CC1,56.4*,-9.9%,-9.9%,72.2*,23.4%,x
Cc1ccc(Cl)c(OCC(=O)NCc2ccco2)c1,23.9*,-12.4%,6.7%,33.1,-1.2%,6.0%
CCOc1ccc2nc(NC(=O)Nc3cccs3)sc2c1,62.7*,-4.0%,-7.0%,71.8*,-7.6%,0.7%
Cc1c(Cl)cccc1NC(=S)NCCC(c1ccccc1)c1ccccc1,9.6,-0.8%,3.2%,16.8,25.7%,-2.2%
CCN(CC)S(=O)(=O)c1ccc(N2CCN(S(=O)(=O)c3ccccc3)CC2)nc1,-9.6,6.2%,-0.8%,-2.5,0.6%,4.2%
O=C(CCCN1C(=O)/C(=C\c2ccccc2)SC1=S)Nc1cccc(C(=O)O)c1,-3.9,-3.0%,-3.2%,1.8,3.2%,11.5%
